A selection: hits, their analogues and other compounds. The true share with any hit is near 6%.
D3 antag: qHTS of D3 Dopamine Receptor Antagonist: qHTS | D(3) dopamine receptor (Homo sapiens), P35462 | D3R cells, DiscoveRx beta-arrestin luminescence, antagonist mode; hits give low values | max response, negative = inhibition, % | 2.5% of 360,000 active; in the data active = max response below about -50%; inconclusive = no clear call, values can overlap the other calls
Target sequence (P35462 whole entry, looked up): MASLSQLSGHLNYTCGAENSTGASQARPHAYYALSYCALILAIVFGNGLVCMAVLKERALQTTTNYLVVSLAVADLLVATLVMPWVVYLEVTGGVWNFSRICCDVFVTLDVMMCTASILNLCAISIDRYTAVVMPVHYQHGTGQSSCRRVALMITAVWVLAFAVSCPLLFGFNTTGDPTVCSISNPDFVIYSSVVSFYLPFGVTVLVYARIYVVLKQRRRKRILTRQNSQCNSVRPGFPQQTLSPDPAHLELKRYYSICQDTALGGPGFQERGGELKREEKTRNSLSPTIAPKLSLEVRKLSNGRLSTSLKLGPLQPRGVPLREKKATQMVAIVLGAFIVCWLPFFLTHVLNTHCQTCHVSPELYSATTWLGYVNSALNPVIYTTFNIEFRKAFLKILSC
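Cells plated overnight at 1500 cells/well, then exposed to library compounds with dopamine controls for 90 minutes at 37 degrees C. DiscoveRx reagent added for 30–60 minutes at room temperature; luminescence read, quantitative HTS format.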
D1 agonist: Allosteric Agonists of the Human D1 Dopamine Receptor: qHTS; D(1A) dopamine receptor (Homo sapiens), P21728; HEK293 T-REx D1 cells, calcium flux, agonist mode; activation, % at 2 µM; 1% of 360,000 active; in the data active = activation above about 30%
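Tetracycline-induced HEK293 TREx D1 cells, force-coupled to calcium signalling, were dye-loaded with a no-wash calcium kit. Compound was pin-added after a 10 s baseline. Fluorescence was read kinetically at 1 cycle/s for 180 s, with calcium rises flagged as agonism.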
D1 potentiator: Potentiators of Human D1 Dopamine Receptor: qHTS; HEK293 TREx D1 cells, calcium flux, dopamine EC20 potentiation; potentiation, % at 10 µM; D(1A) dopamine receptor (Homo sapiens), P21728; 0.036% of 360,000 active; in the data active = potentiation above about 30%
D3 ag: qHTS of D3 Dopamine Receptor Agonist: qHTS; D3R DiscoveRx beta-arrestin cells, luminescence, 90 min; AID 652048, 2013; max activation, %; 0.58% of 410,000 active; D(3) dopamine receptor (Homo sapiens), P35462; in the data active = max activation above about 30%
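Cells at 1500/well, incubated overnight, then treated with pinned compounds (dopamine as control) for 90 min at 37 degrees C. DiscoveRx reagent added for 30 - 60 minutes at room temperature; luminescence read.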
D1 antag: Antagonist of Human D 1 Dopamine Receptor: qHTS. 3.2% of 360,000 active. activity change, negative = inhibition, % at 10 µM. HEK293 TREx D1 cells, calcium flux, dopamine EC80; hits give low values. D(1A) dopamine receptor (Homo sapiens), P21728; in the data active = activity change below about -30%
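Allosteric or orthosteric antagonism assessed as attenuation of the calcium response to EC80 dopamine, added 180 s after compound, in induced HEK293 Trex D1 cells loaded with no-wash calcium dye.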
Each line names hits and unclear results; the compound was inactive in the other large screens.

O=C(Oc1ccccc1)c1cccc2cccnc12	D3 antag -54
O=C(NCc1ccc2c(c1)OCO2)C(=O)NCC1OCCN1S(=O)(=O)c1ccc(Cl)cc1 (configuration not stated)	D1 antag -30.8
Cc1cc2c(n1-c1ccc(Br)cc1)CC(C)(C)CC2=O	none
CN1CCN(C(=O)c2ccc3c(c2)N(Cc2ccc(Cl)cc2)C(=O)c2ccccc2S3(=O)=O)CC1	none (no result: D3 antag)
O=C1Nc2c(Br)cccc2C1=O	D3 antag -93.9 (no result: D1 agonist, D1 potentiator, D1 antag)
COc1ccc(CCC(=O)N2CCN(S(=O)(=O)c3cccc(Cl)c3)CC2)cc1	D1 antag -39
CCC(CNc1cc(OC)cc2cccnc12)NC1CCCCC1 (configuration not stated)	D3 antag -56.8
COc1ccc(CC2(CO)CCN(Cc3ccc4nsnc4c3)CC2)cc1	D3 antag -73
Cc1ccc(C)c(NC(=O)c2cc(=O)c3cc(C)cc(C)c3o2)c1	none (no result: D3 antag)
COc1ccc(Br)cc1/C=c1\sc2nc(-c3ccco3)nn2c1=O	none
CCCC(=O)Nc1ccc(Cl)c(NC(=S)NC(=O)C(C)C)c1	D1 antag -36.8
CN1CCc2c(sc3c2C(=O)NC(c2ccc(OC(=O)c4ccc(Cl)cc4)cc2)N3)C1 (configuration not stated)	D1 agonist 145 (no result: D3 antag)
CCCCC/C(C=O)=C\c1ccccc1	none (no result: D3 antag, D1 agonist, D1 potentiator, D1 antag)
COc1ccc(CCNc2oc(COc3ccc(Br)cc3)nc2C#N)cc1OC	D1 antag -32 (no result: D1 potentiator)
COc1ccc(NS(=O)(=O)c2cccc(C(=O)OCC(=O)N3CCN(c4ccc(OC)cc4)CC3)c2)cc1	D1 antag -69.0
CCn1cc(Cl)c(C(=O)Nc2ccccc2C(N)=O)n1	D3 ag 48
Cc1nc2ccccc2nc1OCC(=O)NCc1ccc2c(c1)OCO2	D3 antag -65
C=C(C)n1c(=O)n(Cc2ccc(C)cc2)c2ccccc21	none
CCOC(=O)c1ccc2c(c1)nc(SCC(=O)c1ccco1)n2CC	D1 antag -34
N#Cc1nc(Nc2cccc(Br)c2)nc(NC2CCCC2)n1	none (no result: D3 antag, D3 ag)
N=c1sccn1CC(=O)Nc1cc(S(=O)(=O)N2CCCCC2)ccc1Cl	none
O=C(NCc1ccccc1)c1cnc2sc(N3CCCC3)nn2c1=O	none (no result: D3 antag)
S=C(Nc1ccc(Cl)cc1Cl)NC1CCN(Cc2ccccc2)CC1	none
N#C/C(=C\c1ccc(Cl)cc1)c1nc2ccccc2[nH]1	none (no result: D3 antag)
Cn1c(=O)c2cc(S(=O)(=O)NC(Cc3ccccc3)C(=O)Nc3ccc(F)cc3)ccc2n(C)c1=O (configuration not stated)	none (no result: D3 antag)
C=CCc1cc(Cl)ccc1OCCNCCOC	D3 antag -56
CCc1ccc(-n2nc(C)c3c(C(=O)Nc4cc(C)c(Cl)cc4OC)cc(C)nc32)cc1	none (no result: D3 antag)
COc1ccc(CNc2oc(COc3ccc(Cl)cc3)nc2C#N)cc1	D1 antag -30
CCCC(C)C(=O)Nc1ccc(Cl)cn1 (configuration not stated)	D1 antag -34
O=C(NCCCN1CCCC1=O)c1ccc(OC(F)(F)F)cc1	none
Cn1c(=O)oc2cc(S(=O)(=O)N3CCC(C(=O)N4CCN(c5ccc(Cl)cc5)CC4)CC3)ccc21	none (no result: D3 antag)
Cc1nn(-c2ccccc2)c2c1N(CC(=O)NCc1ccc(N(C)C)cc1)C(=O)CS2	none (no result: D3 antag)
O=C(Nc1ccccc1N1CCCC1)c1ccc(Cl)cc1Cl	D1 antag -33
CC(=O)OCn1ncc(N2CCOCC2)c(Br)c1=O	none
C/C(=C(\CCOC(=O)c1ccccc1)SS/C(CCOC(=O)c1ccccc1)=C(/C)N(C=O)Cc1cnc(C)nc1N)N(C=O)Cc1cnc(C)nc1N	none (no result: D3 antag, D1 agonist, D1 potentiator, D1 antag)
CN(C)/N=C/c1cc([N+](=O)[O-])ccc1O	D3 antag -61.0
COc1ccccc1CNC(=O)[C@H](C)NC(=O)C1CCN(C(=O)[C@@H](N)Cc2ccccc2)CC1	none
Cc1c(CN2CCC(n3nccc3NC(=O)C3CCOC3)CC2)[nH]c2ccccc12 (configuration not stated)	none
COCCCNCCOCCOc1ccc(Cl)cc1C(C)(C)C	D1 agonist 38
O=C(O)c1ccc2c(c1)C(=O)N([C@H](Cc1c3ccccc3cc3ccccc13)C(=O)O)C2=O	none (no result: D3 antag, D3 ag)
Fc1ccc(NC(=S)N2N=CCC2c2ccccc2)cc1 (configuration not stated)	D1 agonist 77
O=C(c1ccc(CS(=O)Cc2cccc(Cl)c2)o1)N1CCN(c2ccc(F)cc2)CC1 (configuration not stated)	none (no result: D1 agonist, D1 potentiator, D1 antag)
CCN(CC)CCNC(=O)c1[nH]c2ccc(OCc3ccccc3)cc2c1C	D3 antag -86.0, D1 agonist 126.2, D1 antag -64.0
Cc1ccc2c(c1)-c1nc(-c3ccc4c(c3)NC(=O)CO4)cc(-c3ccc(Cl)cc3)c1CO2	none (no result: D3 antag)
O=c1c(Cl)c(Cl)cnn1Cc1nnc(-c2ccc(Cl)cc2)o1	D3 antag -87
CN(C)c1ccc(C(CNC(=O)Cc2ccc(Cl)cc2)N2CCOCC2)cc1 (configuration not stated)	none (no result: D3 antag)
Cn1c(=O)c2c(nc(SCC(=O)NCC3CCCO3)n2C)n(C)c1=O (configuration not stated)	none
O=C(NCCN1CCC(n2c(=O)[nH]c3ccccc32)CC1)c1ccc(C(F)(F)F)cc1C(F)(F)F	D3 antag -92 (no result: D1 agonist, D1 potentiator, D1 antag)
Cc1ccc(CNC(=O)c2nn(-c3ccc(Cl)cc3)nc2CO)cc1	none (no result: D3 antag)
Cn1c(=O)c2cc(S(=O)(=O)NC(Cc3ccccc3)C(=O)NCc3ccco3)ccc2n(C)c1=O (configuration not stated)	none
CC(=O)Nc1sc2c(c1CN1CCN(c3ccccn3)CC1)CCCC2	D3 antag -62.2
O=C(NCc1ccccc1)c1ccc(Cl)cc1	none
O=C(CSc1ccccc1)Nc1ccc(N2CCN(c3ccccc3)CC2)c(F)c1	none
COc1ccc(C(CNc2ccc(S(=O)(=O)N3CCN(C)CC3)cc2[N+](=O)[O-])N(C)C)cc1 (configuration not stated)	none
O=C(NCCNc1ccc([N+](=O)[O-])cc1C(F)(F)F)c1ccccc1	D1 antag -31
CCOC(=O)C(C)Nc1ncnc2onc(C)c12 (configuration not stated)	none (no result: D3 antag)
CCOC(=O)c1ccccc1NC(=O)Cn1c(=O)n(-c2cccc(C)c2)c(=O)c2c1c1cc(C)ccc1n2C	none (no result: D3 antag)
N=C(N)c1ccc(OCCCOc2ccc(C(=N)N)cc2)cc1	none (no result: D3 antag, D1 agonist, D1 potentiator, D1 antag)
Clc1ccc(C(c2ccccc2)N2CCN(c3ccccn3)CC2)cc1 (configuration not stated)	none
COc1cc(C2C(=O)N(C3CCC(C)CC3)CC(=O)N2CCc2ccc(Cl)cc2)ccc1OC(C)C (configuration not stated)	none (no result: D3 antag)
Cc1ccc(NC(=O)C(c2ccccc2)C2CCCC2)cc1 (configuration not stated)	D1 antag -34
O=C(c1nc[nH]c1C(=O)N1CCc2ccccc2C1)N1CCc2ccccc2C1	D3 ag 142, D1 antag -66
CCCOC(=O)CSc1nc(N)c(C#N)c(-c2ccco2)c1C#N	none (no result: D1 agonist, D1 potentiator, D1 antag)
COC(=O)c1ccc(OCC2c3cc(OC)c(OC)cc3CCN2C(=O)c2ccc(F)cc2)cc1 (configuration not stated)	D1 antag -38.7 (no result: D3 antag)
